Assay outcomes from PubChem.
Only some compounds are listed: those with a hit (about 2.1% of all), similar ones and a draw of the others.
NFkB transloc pot: enhancers of NFkB p65 translocation in HUVEC – imaging, IL-1B stimulus, high-content imaging, primary screen; HUVEC IL-1B NFkB p65 nuclear translocation imaging; activation, % at 2 µM; actives 0.3% (n = 94,000);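 active = activation above 40%, about the mean plus 3 SD, also judged a hit on visual image review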;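 note: percent activation is computed from the nuclear over cytoplasmic p65 intensity ratio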
HUVEC tox IL1B: cytotoxicity in IL-1B stimulated HUVEC, primary screen, cytotoxicity control for IL-1B NFkB translocation project, imaging, Hoechst nuclear count, IL-1B stimulus; cell count reduction, % at 2 µM; AID 845, 2007; actives 0.41% (n = 94,000); HUVEC cell count loss;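 active = cell count reduction more than 3 SD above the screen-wide mean, cut at about 70% in these data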
Measles CPE: compounds protecting cells from measles virus cytopathic effect, primary screen, measles RdRp inhibitor project, single point, MLSMR library, absorbance; actives 1.5% (n = 140,000); protection (pct of control), % at 4 µM; Measles virus-infected cells, CPE protection; in the data active = protection mostly above about 24%, no sharp cut-off; inactive = mostly below about 26%
NFkB transloc inh: inhibitors of IL-1B driven NFkB p65 nuclear import, primary screen, imaging, HUVEC, IL-1B stimulus, high-content imaging. HUVEC IL-1B NFkB p65 nuclear translocation imaging. inhibition, % at 2 µM. actives 0.43% (n = 94,000). AID 796, 2007;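 active = inhibition above about 30% together with a positive call from visual inspection of the well image, limit read from the data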;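 note: nuclear over cytoplasmic p65 intensity ratio measured by imaging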
Each line names hits and unclear results; the compound was inactive in the other large screens.

CCN(CC)CCNC(=O)c1cc2c(=O)n(C)c3ccccc3c2n1C	Measles CPE 41
N#CC(c1ccccc1)N(CCCCl)C(=O)c1ccc(Br)cc1 (stereo not given)	none (no result: NFkB transloc pot, HUVEC tox IL1B, NFkB transloc inh)
CC(=O)Nc1ccc(NC(=O)c2cc(C)nn2-c2ccccc2)cc1	Measles CPE 52.9
COC(=O)C1=C(C)Nc2nnnn2C1c1cccnc1 (stereo not given)	NFkB transloc inh 34
CCc1nnc(NC(=O)c2cccnc2)s1	NFkB transloc pot 147.3
CC(C)[C@H](NC(=O)c1ccccc1)C(=O)OCC(=O)c1ccc2c(c1)NC(=O)CO2	none
CC(C)(C)c1nnc(SCC(=O)c2ccccc2)n(N)c1=O	none (no result: NFkB transloc pot, HUVEC tox IL1B, NFkB transloc inh)
CCOC(=O)c1nn(-c2ccc(C)cc2)c(C)c1C(C)=O	none
CCc1ccccc1Nc1nc(N)nc(COC(=O)c2cccn2C)n1	Measles CPE 78.0
CC(=O)c1cc2c(cc1NC(=O)c1cc(C)nn1-c1ccccc1)OCO2	none (no result: NFkB transloc pot, HUVEC tox IL1B, NFkB transloc inh)
O=C(O)c1oc2ccccc2c1-n1cccc1	Measles CPE 27
COc1ccc(C(=O)C(C)OC(=O)c2cccc(S(=O)(=O)Nc3cc(Cl)c(OC)cc3OC)c2)cc1 (stereo not given)	none (no result: NFkB transloc pot, HUVEC tox IL1B, NFkB transloc inh)
Cc1cccc(/C=N/NC(=O)c2cc3c(s2)-c2ccccc2CC3)c1	NFkB transloc inh 52
O=C(Nc1cc(Cl)ccc1Cl)c1ccc(OC(=O)c2ccco2)cc1	none
CCc1nnc(NC(=O)c2ccncc2)s1	none (no result: NFkB transloc pot, HUVEC tox IL1B, NFkB transloc inh)
O=C(NC(=S)NCc1ccccc1)c1ccc2c(c1)OCO2	Measles CPE 31 (no result: NFkB transloc pot, HUVEC tox IL1B, NFkB transloc inh)
O=C(OCc1ccccc1)/C(=C/c1ccc(Cl)cc1)NC(=O)c1ccccc1Cl	NFkB transloc pot 40
O=C(Nc1cccc(F)c1)c1cccnc1N1CCOCC1	Measles CPE 23.7
CCOC(=O)c1ccccc1NC(=O)CSc1nnc(COc2ccccc2)n1CC	Measles CPE 52.6
Cc1ccc(/C=N/N2C(=O)c3ccccc3NC2c2ccc(C)cc2)cc1 (stereo not given)	none (no result: NFkB transloc pot, HUVEC tox IL1B, NFkB transloc inh)
C=CCn1c2ccccc2c2nnc(SCC(=O)Nc3c(C)n(C)n(-c4ccccc4)c3=O)nc21	none
CC1/C(=N/O)CC(c2ccccc2)NC1c1ccccc1 (stereo not given)	none (no result: NFkB transloc pot, HUVEC tox IL1B, NFkB transloc inh)
CCC(=O)Nc1ccc(Cl)c(NC(=O)C(C)C)c1	NFkB transloc inh inconclusive
O=C(NNC(=S)NCc1ccccc1)c1ccc2c(c1)OCO2	none (no result: NFkB transloc pot, HUVEC tox IL1B, NFkB transloc inh)
COc1cc2cc(CN(Cc3cccs3)C(=S)Nc3ccc(C)cc3)c(=O)[nH]c2cc1OC	Measles CPE 30 (no result: NFkB transloc pot, HUVEC tox IL1B, NFkB transloc inh)
O=C1c2ccccc2C(=O)N1CC1c2ccccc2CCN1C(=O)C1CCCCC1 (stereo not given)	none (no result: NFkB transloc pot, HUVEC tox IL1B, NFkB transloc inh)
CCCCCCC(=O)N(O)C1CC(=O)N(c2ccc(Br)cc2)C1=O (stereo not given)	NFkB transloc pot 47.8
CCn1c(CSc2nc(C)cc(C)n2)nnc1SCC(=O)N1CCCc2ccccc21	none
CCn1c(CNc2ccc(F)cc2)nnc1SCC(=O)Nc1ccc(OC)cc1	none
Cc1cccc(NC(=S)NCCN2CCOCC2)c1C	Measles CPE 39 (no result: NFkB transloc pot, HUVEC tox IL1B, NFkB transloc inh)
COc1cc2c(C(=O)N3CCN(c4ccccc4C)CC3)c(C)oc2cc1Br	none
CNc1nc(SCc2ccc(C)cc2)nc2c1CCCC2	Measles CPE 57, NFkB transloc inh 42
Cc1ccc(CN2CCNC2=O)cc1	none
COc1ccccc1-c1nnc(SCC(=O)NC2CCS(=O)(=O)C2)n1CCc1ccccc1 (stereo not given)	Measles CPE 58.8 (no result: NFkB transloc pot, HUVEC tox IL1B, NFkB transloc inh)
CN(CCOC(=O)c1ccc2c(c1)OCCO2)C(C)(C)C	Measles CPE 88
CC1=CC(=O)N(c2cccc(C(F)(F)F)c2)C1c1ccc(Cl)cc1 (stereo not given)	none
CCN(CC)C(=O)C1=C(C)Nc2nnnn2C1c1cccnc1 (stereo not given)	Measles CPE 29
CCCc1cc(=O)[nH]c(Nc2ccc(O)cc2)n1	none
Cn1c(C(O)c2ccc3c(c2)OCO3)nc2ccccc21 (stereo not given)	HUVEC tox IL1B 84.0, NFkB transloc inh 98.1
CC(C)n1c(C(O)c2ccc3c(c2)OCO3)nc2ccccc21 (stereo not given)	none (no result: NFkB transloc pot, HUVEC tox IL1B, NFkB transloc inh)
COC(=O)c1oc2ccc(Br)cc2c1NC(=O)CCCN1C(=O)c2ccccc2C1=O	none (no result: NFkB transloc pot, HUVEC tox IL1B, NFkB transloc inh)
CCc1nc2c(cnn2-c2ccc(Cl)cc2)c(=O)n1-c1ccc(OC)cc1	Measles CPE 56
COCc1cc(C)nc(OCC(=O)N/N=C\c2cc(C)n(-c3cccc(C(F)(F)F)c3)c2C)c1C#N	none
COc1ccccc1C1CC(c2c(-c3ccccc3)c3cc(Cl)ccc3[nH]c2=O)=NN1S(C)(=O)=O (stereo not given)	none
CC1(C)CC(CCNC(=O)c2ccc(-n3cnnn3)cc2)CC(C)(C)N1	Measles CPE 30
CCOC(=O)C1C(c2cc(OC)c(OC)c(OC)c2)NC(=S)NC1(O)C(F)(F)F (stereo not given)	none
O=C(CSc1nnc(COc2ccccc2F)n1-c1ccccc1)NC1CCS(=O)(=O)C1 (stereo not given)	none (no result: NFkB transloc pot, HUVEC tox IL1B, NFkB transloc inh)
O=C1NCCN1Cc1ccccc1	none
CNC(=O)[C@@]1(C)C=C[C@@H](Cc2ccccc2)N1C(=O)OC	none (no result: NFkB transloc pot, HUVEC tox IL1B, NFkB transloc inh)
NC(=O)CSc1nnc(Cc2csc(Nc3ccc(F)cc3)n2)n1Cc1ccccc1	none
N#C/C(=C/c1ccc(N2CCCCCC2)o1)c1cccc(F)c1	none
COc1cccc(C2CC(c3c(-c4ccccc4)c4cc(Cl)ccc4[nH]c3=O)=NN2S(C)(=O)=O)c1OC (stereo not given)	Measles CPE 68.5
C/C(O)=c1/ccc2cccc3nc(C)nc1c23	Measles CPE 112.8
CCOC(=O)CCNC(=O)Nc1ccc2nc(C)n(Cc3ccc(Cl)cc3)c(=O)c2c1	Measles CPE 38
COc1ccc(S(=O)(=O)N2CCC(C(=O)NCC(c3cccs3)N(C)C)CC2)cc1 (stereo not given)	Measles CPE 52
CC(=O)Nc1ccc2nc(C)n(Cc3ccc(Cl)cc3)c(=O)c2c1	none
C=CCSC1=C(C#N)C(c2ccccc2Cl)C(C(=O)c2cccs2)C(O)(C(F)(F)F)N1 (stereo not given)	none (no result: NFkB transloc pot, HUVEC tox IL1B, NFkB transloc inh)
c1ccc(COc2ccc(OCCCn3cncn3)cc2)cc1	Measles CPE 29.8
COc1cc2[nH]c(=O)n(CCC(=O)NCc3cccnc3)c(=O)c2cc1OC	Measles CPE 67 (no result: NFkB transloc pot, HUVEC tox IL1B, NFkB transloc inh)
COc1ccc(N(CC(=O)NCc2cccs2)S(=O)(=O)c2c(C)n[nH]c2C)cc1	none
COc1ccc(Cn2c(C3CC3)nc3ccc(NC(=O)c4ccco4)cc3c2=O)cc1	Measles CPE 36
O=C1NCCN1Cc1ccccc1F	Measles CPE 40
CC1=C(C)CC(C(=O)c2ccccc2)C(C(=O)O)C1 (stereo not given)	Measles CPE 47.7
COCCCNC(=O)c1c(N)n(-c2cccc(S(N)(=O)=O)c2)c2nc3ccccc3nc12	Measles CPE 42
COc1ccc(OC)c(C2C=C(C34CC5CC(CC(C5)C3)C4)NC(=S)N2)c1 (stereo not given)	Measles CPE 34 (no result: NFkB transloc pot, HUVEC tox IL1B, NFkB transloc inh)
